The whole screen tested about 360,000 compounds, of which about 6,000 (1.7%) were called active. Not shown: some 8% with an inconclusive outcome. Calls come from the whole dose curve; as a rule, active = well fitted cell-killing curve with a large enough effect; inconclusive = small, poorly fitted or top-dose-only effect, or effect the other way; inactive = flat fitted curve, though single readings scatter. Shown is part of a subset that was picked to be rich in actives. A call without a number means that no potency is given here.

Our source for the Potency values is PubChem BioAssay AID686970 (National Center for Advancing Translational Sciences (NCATS), 2013).
Potency is the fitted concentration of half-maximal effect.

A short description of the experiment: qHTS for induction of synthetic lethality in tumor cells producing 2HG: qHTS for the HT-1080-NT fibrosarcoma cell line.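 Note: NT is the 2HG producing partner of a matched IDH1 knockdown line; nearly all actives have a fitted effect of over 55% in size.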 Conditions: HT-1080-NT fibrosarcoma viability, CellTiter-Glo ATP luminescence, 48 h; series mostly up to 46.1 µM. The method, boiled down:
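Toxicity toward the 2HG-producing NT line was scored as %Activity, normalised to DMSO and no-cell wells, from CellTiter-Glo luminescence after 48 hours' treatment.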
Regarding `COc1cccc(/C=N/NC(=O)CNC(=O)c2ccc(S(=O)(=O)N3CCOCC3)cc2)c1OC`, the Potency result was “inactive”.

Take `CCc1nc2c(OCCOc3ccccc3)cccn2c1N(C)C(=O)c1ccccc1F`: the Potency result is “inactive”.

As to `CC(=NNC(=S)N1CCCCCC1)c1ccccn1`, the Potency entry is “inactive”.

With `CC(C)C1CC2=C(C(=O)OC(C)(C)O2)C(c2ccc(F)cc2)O1` (stereo unspecified), the Potency entry was “inactive”.

For `O=c1[nH]c2cccnc2n(CCNc2ncc(C(F)(F)F)cc2Cl)c1=O`, the Potency entry is “inactive”.

For the compound `CN1CCN(CCCNC(=O)c2ccc(/C=C3\Oc4ccccc4N(Cc4ccc(Cl)cc4)C3=O)cc2)CC1`, the Potency entry was “inactive”.

Consider `CCOC(=O)[C@]12CCCC=C1N(Cc1ccc3c(c1)OCO3)C(=O)[C@H](CC(=O)NCc1cccs1)C2`, for which the Potency entry is “inactive”.

As to `Cc1cc([N+](=O)[O-])c(-c2ccc(/C=N/n3cnnc3)o2)cc1Cl`, the Potency is 10 µM (active).

Regarding `CCCCNC(=O)C[C@@H]1C[C@@]2(C(=O)OC)CC(C)(C)CC=C2N(Cc2ccco2)C1=O`, the Potency result was “inactive”.

Turning to `COc1cccc(-n2c(SCC(=O)c3c[nH]c4ccccc34)nc3ccccc3c2=O)c1`, the Potency entry was “inactive”.

In the case of `CN1CN(C)c2ccc([N+](=O)[O-])c3cccc1c23`, the Potency entry is “inactive”.

Regarding `COCCCNC(=O)Cn1cc(/C=C(\C#N)C(=O)N2CCN(c3ccccc3)CC2)c2ccccc21`, the Potency entry is “inactive”.

On to `COc1ccc(C(C(=O)Nc2c(C)cccc2C)N2CCN(c3ccc(C)cc3)CC2)cc1` (stereo unspecified), for which the Potency entry is “inactive”.

For the compound `COc1ccc2c(c1OC)C(=O)OC2Nc1nc(-c2ccccc2)cs1` (stereo unspecified), the Potency is 18.4 µM (active).

Consider `CCOc1cc(/C=C(\C#N)c2nc(-c3cccs3)c(NC(C)=O)s2)ccc1O`, for which the Potency is 3.26 µM (active).

`COc1ccc(CNc2nc(NCc3ccc(OC)cc3)c3ncn(C4CCCC4)c3n2)cc1`: the Potency is 7.31 µM (active).

`COc1ccc(S(=O)(=O)N(C)C)cc1NC(=O)COC(=O)c1n[nH]c2ccccc12`: the Potency result is “inactive”.

As to `CCc1nc2ccc(C(=O)Nc3cccc(OC)c3)cn2c1N(CCC(C)C)CCN(C)C`, the Potency was 18.4 µM (active).

For `COc1ccc2sc(N(CCCN(C)C)C(=O)c3ccc(S(=O)(=O)N(C)C4CCCCC4)cc3)nc2c1`, the Potency entry was “inactive”.

Regarding `Cc1ccc(CN(C)C[C@@H]2OCc3cnnn3CCCC(=O)N([C@@H](C)CO)C[C@H]2C)cc1`, the Potency result was “inactive”.

Take `Oc1ccc(-c2onc3ccc(Cl)cc23)cc1`: the Potency entry was “inactive”.

As for `Cc1cccc(C)c1NC(=O)N1CC(C)OC(C)C1` (stereo unspecified), the Potency result was “inactive”.

As to `COc1cccc(C(=O)Nc2ccc(N3CCCC3)cc2)c1`, the Potency was 20.6 µM (active).

On to `O=[N+]([O-])c1ccc(Oc2ccc(F)cc2Br)c2ccncc12`, for which the Potency was 16.4 µM (active).

As for `CCCc1nc2ccccc2n1C(C)C(=O)NC(C)(C)C` (stereo unspecified), the Potency result was “inactive”.

On to `COc1ccc(Cn2c(=O)[nH]c3cc(C(=O)N4CCN(C(=O)c5ccco5)CC4)ccc3c2=O)cc1`, for which the Potency entry was “inactive”.

On to `CCOC(=O)C(C)n1cnc2c(nnn2-c2cccc(OC)c2)c1=O` (stereo unspecified), for which the Potency result was “inactive”.

As for `CCOC(=O)[C@]12CCCC=C1N(Cc1ccc3c(c1)OCO3)C(=O)[C@H](CC(=O)N1CCN(C(=O)c3ccco3)CC1)C2`, the Potency entry was “inactive”.

As for `OC[C@@H]1CN(Cc2ccc(-c3ccccc3)cc2)C[C@H](n2cnc3c(NC4CCCC4)ncnc32)O1`, the Potency was 9.2 µM (active).

Take `CCN1C(=O)[C@@H]2[C@@H]3CN(S(=O)(=O)c4ccccc4C)[C@@H](c4ccc(Cl)cc4)[C@@H]3C(=O)C[C@@H]2C1=O`: the Potency result is “inactive”.

For the compound `CCCC(O)(CCC)C(=O)NN(C(=O)CCl)c1cccc(C)c1`, the Potency is 6.51 µM (active).

As for `O=C(NNS(=O)(=O)c1ccc(F)cc1)c1ccc([N+](=O)[O-])cc1Cl`, the Potency entry was “inactive”.

As to `O=C(NCCS(=O)(=O)N1CCN(c2ccccc2)CC1)c1cc(=O)c2ccccc2o1`, the Potency result is “inactive”.

Consider `CCc1oc(-c2ccc(OC)cc2)c(C(=O)OCCCCCO)c1C(C)OCCO` (stereo unspecified), for which the Potency entry is “inactive”.

As for `COc1ccc(NC(=O)COC(=O)C2COc3ccccc3O2)cc1` (stereo unspecified), the Potency result was “inactive”.

For `CCOc1ccccc1N1CCN(C(=O)COc2ccc3c(C)cc(=O)oc3c2)CC1`, the Potency entry was “inactive”.

`COc1ccccc1NC(=O)/C=C/C(N)=O`: the Potency was 8.91 µM (active).

On to `COc1nc(N=C(N)N)nc2c(C)cccc12`, for which the Potency result was “inactive”.

Turning to `Cc1ccnc(NC(=O)c2ccoc2C)c1`, the Potency result was “inactive”.

Consider `CC1(C)OC(=O)C2=C(C[C@@H](C3CC3)O[C@H]2CCc2cccc(Cl)c2)O1`, for which the Potency result was “inactive”.

With `CC1(C)CC(=O)C=C(c2ccc(COC(=O)c3cc(F)cc(F)c3)cc2)C1=O`, the Potency result was “inactive”.

In the case of `CCn1c(/C=C/c2ccc([N+](=O)[O-])o2)nc2ccccc2c1=O`, the Potency was 2.59 µM (active).

As for `COc1ccc(NC(=O)C2Cc3c(-c4cccc(NC(C)=O)c4)ccnc3O2)cc1OC` (stereo unspecified), the Potency entry was “inactive”.

Turning to `COc1ccc(-c2sc3ccc(OC)cc3c2C#Cc2ccccn2)cc1`, the Potency result was “inactive”.

As for `CCOC(=O)C(C(=O)c1ccccc1)C(c1ccccc1)c1nccc2ccccc12` (stereo unspecified), the Potency entry is “inactive”.

Consider `CN(c1ccccc1)S(=O)(=O)c1ccc(Cl)c(C(=O)NCCc2c[nH]c3ccccc23)c1`, for which the Potency result is “inactive”.

Turning to `CCOC(=O)N1CCN(S(=O)(=O)c2ccc(OC)cc2)CC1`, the Potency entry is “inactive”.

As to `CC(C)(O)C#Cc1ccc(CN2CCC(CO)(CCc3ccccc3)CC2)cc1`, the Potency entry was “inactive”.

On to `CN(C)c1cccc(NC(=O)c2ccc(-c3ccc(F)c(F)c3)c3ccoc23)c1`, for which the Potency entry was “inactive”.

Regarding `CC(C)(C)Nc1nc(-c2ccccn2)nc2ccccc12`, the Potency result was “inactive”.

For `O=C(c1cccs1)N1C[C@H](n2cc(C3CC3)nn2)[C@@H](O)C[C@@H]1c1ccccc1`, the Potency entry was “inactive”.

Take `CCOC(=O)c1cc(NC(=O)c2cccnc2)ccn1`: the Potency entry was “inactive”.

`CCOC(=O)[C@]12CCC=C1N(CCC1=CCCCC1)C(=O)[C@H](CC(=O)NCc1ccc(C)o1)C2`: the Potency result was “inactive”.

In the case of `CC(C)C[C@@H]1Cc2[nH][nH]c(=O)c2[C@H](CCc2ccccc2)O1`, the Potency entry was “inactive”.

`CCCCCCn1c(=O)n2n(c1=O)C[C@]1(OC(=O)NCc3ccc(OC)c(OC)c3)CN(S(=O)(=O)c3ccc(C)cc3)C[C@]1(O)C2`: the Potency entry was “inactive”.

With `FC(F)(F)c1ccccc1Cc1c(-c2ccccc2)nc2c3ccccc3ccn12`, the Potency result was “inactive”.

Regarding `Clc1cccc(Cl)c1OCCOCCNCc1ccccc1`, the Potency result is “inactive”.

In the case of `CCOC(=O)c1c(C)[nH]c2c1-c1ccccc1C(=O)C2=O`, the Potency was 2.91 µM (active).

Consider `O=C(NCc1ccccn1)[C@@H]1CCCN1C(=O)[C@@H]1CCCN1C(=O)c1ccccc1`, for which the Potency entry was “inactive”.

Consider `COC(=O)[C@]12CCCCC=C1N(Cc1ccc(Cl)cc1Cl)C(=O)[C@H](CC(=O)NCc1cccc3ccccc13)C2`, for which the Potency result was “inactive”.

Regarding `O=C(Nc1cccc2ccccc12)NC1CC1`, the Potency entry is “inactive”.

Take `CCCCCCCCCCOC(=O)Cn1c(COc2cccc(OC)c2)[n+](C)c2ccccc21`: the Potency result is “inactive”.

In the case of `Cc1ccc(-c2nc3ccc(Br)cn3c2Cc2ccccc2C(F)(F)F)cc1`, the Potency result is “inactive”.

As to `CC(OC(=O)c1ccc(Cl)cc1O)C(=O)NCCC1=CCCCC1` (stereo unspecified), the Potency result is “inactive”.

Take `CN1OC[C@@H]2CN[C@H](c3ccc(-c4ccccc4)cc3)C[C@@H]21`: the Potency result is “inactive”.

In the case of `COc1ccc(/C=C2/CCCc3ccccc3C2=O)cc1`, the Potency was 8.2 µM (active).
